# Experimental data from the supplement of paper PMC11219838.
# Unmarked numbers belong to inactive results.
# Key:
# Settings in all cases: 60 µM; 5 days; temperature: 20 °C
# Meloidogyne hapla J2 = assay: proportion of mobile M. hapla J2 relative to DMSO control (fraction of DMSO control); higher = more viable, less nematicidal, active = 0.7 or less
# Summary of the method: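 Compound was pinned to 60 µM final (0.6% v/v DMSO) into 96-well wells, each holding about 25 M. hapla J2 in distilled water. Plates were sealed and shaken for 5 days at 20 °C and 200 rpm, then given 2 µL 1 M NaOH per well. Microscopic mobility scores were normalised to the mean of the plate's own DMSO wells, eight per plate, with two biological replicates averaged.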
# Ditylenchus dipsaci = assay: proportion of mobile D. dipsaci (mixed stage) relative to DMSO control (fraction of DMSO control); higher = more viable, less nematicidal, active = 0.86 or less; extreme values may be limits of the assay
# Summary of the method: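 Mobility values are relative to DMSO controls and are averages of two biological replicates. For each well of a 96-well plate, about 20 D. dipsaci worms, grown on pea plants in Gamborg B-5 agar and funnel-extracted into water, were dispensed in distilled water. Plates received pinned compound at 60 µM final with 0.6% v/v DMSO and were sealed and shaken at 200 rpm for 5 days at 20 °C before 2 µL 1 M NaOH was added and mobile worms were scored by microscope.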
# [1] = system: Caenorhabditis elegans dauer (daf-2(e1370)); assay: proportion of mobile C. elegans dauer larvae relative to DMSO control (fraction of DMSO control); higher = more viable, less nematicidal, active = 0.63 or less; extreme values may be limits of the assay
# Summary of the method: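 The proportion of mobile worms, relative to DMSO wells, was scored by dissection microscope and averaged over two biological replicates. Worms were C. elegans dauers, about 20 per well in liquid NGM in 96-well plates, generated from synchronized larvae on MYOB plates with E. coli OP50 at 25 °C for 48 h. They were treated with compound pinned to 60 µM final (0.6% v/v DMSO) and kept in sealed plates shaken at 200 rpm for 5 days at 20 °C.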
SMILES,proportion of mobile M. hapla J2 (Meloidogyne hapla J2),proportion of mobile D. dipsaci (Ditylenchus dipsaci),proportion of mobile C. elegans dauer larvae [1]
COc1ccc(-c2noc(-c3ccc(Cl)cc3Cl)n2)cc1,1.04,1,
CCCCc1nc(-c2ccc(-c3ccc(C)cc3)nc2OC)no1,0.843,1,
CC(C)(C)NC(=O)CSc1nnc(-c2ccc(C(C)(C)C)cc2)o1,1.02,1,
O=C(CSc1nnc(-c2ccco2)o1)Nc1ccccc1F,0.933,1,
O=C(CSc1nnc(-c2ccco2)o1)Nc1cccc(Cl)c1Cl,0.866,1,
CCOc1ccc(NC(=O)CSc2nnc(-c3ccncc3)o2)cc1,0.897,1,
CCOc1nc(-c2ccc(C)cc2)ccc1-c1noc(-c2ccc(F)cc2)n1,0.829,1,
CCc1cccc(CC)c1NC(=O)CSc1nnc(-c2ccccc2OC)o1,0.758,1,
COc1ccccc1CC(=O)Nc1ccc(-c2noc(-c3ccc(Cl)cc3)n2)cc1,0.938,1,
O=C(c1ccccc1-c1nc(-c2ccc(Cl)cc2)no1)N1CCCCC1,0.941,1,
Cc1ccc(-c2nc(-c3ccccc3)no2)cc1C,0.884,1,
COc1ccc(-c2noc(COc3ccccc3Cl)n2)cc1,1.04,1,
Cc1ccc(OCc2nc(-c3ccc(Cl)cc3)no2)cc1C,1.05,1,
COc1cccc(OCc2nc(-c3cccc(Br)c3)no2)c1,0.999,1,
COc1nc(-c2ccc(C)cc2)ccc1-c1noc(-c2cccc(C)c2)n1,0.949,1,
Clc1ccc(OCc2nc(-c3ccccc3)no2)c(Br)c1,1.02,1,
Cc1ccccc1-c1nnc(SCc2ccc(F)cc2)o1,0.939,1,
COc1ccc(-c2noc(-c3cccc(F)c3)n2)cc1,1,1,
Brc1ccccc1-c1nc(-c2ccncc2)no1,0.995,1,
Clc1ccccc1OCc1nc(-c2ccc(Br)cc2)no1,1.02,1,

SMILES,proportion of mobile M. hapla J2 (Meloidogyne hapla J2),proportion of mobile D. dipsaci (Ditylenchus dipsaci),proportion of mobile C. elegans dauer larvae [1]
O=C(Nc1cccc(-c2noc(-c3cccnc3)n2)c1)c1cccs1,0.999,1,
COc1ccc(-c2noc(-c3ccc(C)cc3)n2)cc1,0.998,0.932,
COc1cccc(-c2noc(-c3cc(C)ccc3C)n2)c1,0.995,1,
CCOc1nc(-c2ccccc2)ccc1-c1noc(-c2ccccc2F)n1,0.926,1,
Cc1ccccc1CSc1nnc(-c2ccccc2)o1,1.02,1,
CCOc1cc(-c2nc(-c3cccnc3)no2)cc(OCC)c1OCC,,1,1
CCc1nnc(NC(=O)CSc2nnc(-c3cccc(C)c3)o2)s1,0.815,1,
Clc1ccc(-c2nc(-c3ccncc3)no2)cc1Cl,0.987,1,
CCOc1nc(C)ccc1-c1noc(-c2ccccc2F)n1,0.851,1,
Fc1cccc(-c2nc(-c3ccccc3)no2)c1,0.867,1,
Cc1cc(OCc2nc(-c3cccnc3)no2)c(C)cc1Br,0.771,1,
O=C(CSc1nnc(-c2ccc(Br)cc2)o1)Nc1nccs1,,1,1
Cc1ccccc1-c1nnc(SCC(=O)Nc2cc(C(F)(F)F)ccc2N2CCOCC2)o1,0.934,1,
Fc1ccc(-c2nc(-c3ccc4c(c3)OCO4)no2)cc1,1.02,1,
Cc1ccc(NC(=O)CSc2nnc(-c3ccco3)o2)cc1Br,1.03,1,
Fc1ccccc1OCc1nc(-c2ccc(Cl)cc2)no1,,1,1
Cc1ccc(-c2noc(COc3ccc(Cl)cc3)n2)cc1,1.02,1,
Cc1cccc(OC(C)c2nc(-c3cccnc3)no2)c1 (stereo not given),0.994,1,
O=C(CSc1nnc(-c2ccc(Br)cc2)o1)NC1CCCCC1,1.04,1,
Cc1ccccc1-c1noc(-c2ccccc2C(=O)NCc2ccccc2)n1,0.874,1,
